Outcome and AC50 data for 20 compounds are collected here from PubChem BioAssay (EPA / NIEHS).

Experiment [1] addresses mouse Estrogen Receptor alpha (Era), Esr1 (gene 13982) (UniProt P19785). The experiment is described as follows: NVS_NR_mERa: NovaScreen (NVS) Nuclear Receptor Binding Assay for mouse Estrogen Receptor alpha (Era) (AID 2283378).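 Note: hit means loss of bound radioligand signal relative to DMSO.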 Summed up:
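Cell-free radioligand binding with extracted mouse Era protein; competitive displacement of radiolabelled ligand, read by filter-based scintillation counting 18 hours after dosing. Loss of signal versus DMSO baseline taken as binding; single screening concentration 25 uM, actives followed in concentration series.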

Experiment [2] addresses Estrogen receptor beta (Homo sapiens) (UniProt Q92731). Description: OT_ER_ERbERb_1440: Odyssey Thera (OT) 24-hour HEK293T Protein-Complementation Assay for Estrogen Receptor-beta/-beta Homodimer (AID 2283380).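 Note: fluorescence gain from ER beta LBD homodimer complementation read by laser scanning cytometry; scored as signal increase over DMSO baseline for both agonists and antagonists.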 The essentials: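 HEK293T cells stably expressing human ER-beta LBD (aa 310-547) PCA homodimer pair, dosed 24 h; formaldehyde-fixed, Draq5-stained. Readout: increase in nuclear (agonist) or nuclear plus cytoplasmic (antagonist) fluorescence intensity versus DMSO, gain-of-signal fitting.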

In experiment [3] the target is Estrogen receptor (Homo sapiens) (UniProt P03372). The experiment is described as follows: OT_ERa_GFPERaERE_0480: Odyssey Thera (OT) 8-hour HeLa Transcription Induction Assay for Estrogen Receptor (AID 2283381; active = hit-call score of the fitted dose curve at least 0.9, where 1 is the maximum; inactive = score below 0.9). The essentials: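 Human cervical HeLa cells were treated for 8 hours, after which ERE-driven GFP induction was measured by fluorescence microscopy; increases over DMSO baseline defined activity.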

Experiment [4] addresses Retinoic acid receptor RXR-alpha (Homo sapiens) (UniProt P19793). Description: OT_NURR1_NURR1RXRa_1440: Odyssey Thera (OT) 24-hour HEK293T Protein Complementation Assay for Nurr1/retinoid X receptor (RXR) (AID 2283386). Summed up: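 Steps: fragment-tagged Nurr1 and RXRα expressed in HEK293T; compounds added; after 24 h, complemented reporter quantified by fluorescence intensity; signal increase over DMSO fitted as the single endpoint.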

For experiment [5], the target named is Peroxisome proliferator-activated receptor gamma (Homo sapiens) (UniProt P37231). Description: OT_PPARg_PPARgSRC1_0480: Odyssey Thera (OT) 8-hour Protein-Complementation Assay for Peroxisome Proliferator-activated Receptor Gamma / SRC-1 Co-activator (AID 2283387). Summed up: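 Split-YFP (IFP1/IFP2) PPARg/SRC-1 reporter, HEK293T, 37 °C, 5% CO2; 8 h compound; formaldehyde fix + Draq5; high-content imaging, N/C ratio, ≥350 cells/image, positive direction vs DMSO.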

The target is the same in experiment [6]. Description: OT_PPARg_PPARgSRC1_1440: Odyssey Thera (OT) 24-hour Protein-Complementation Assay for Peroxisome Proliferator-activated Receptor Gamma/ SRC-1 Co-activator (AID 2283388). The essentials: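 HEK293T cells transiently transfected with PPARg and SRC-1 fused via (Gly4Ser)2 linker to split Venus YFP fragments (IFP1/IFP2) were dosed 24 h; fixed, Draq5-stained, imaged at 488/635 nm; nuclear/cytoplasmic fluorescence ratio scored versus DMSO baseline, gain-of-signal.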

In experiment [7] the target is rat Serotonin Transporter (SERT), Slc6a4 (gene 25553) (UniProt P31652). The experiment is described as follows: NVS_TR_rSERT: NovaScreen (NVS) Transporter Assay for rat Serotonin Transporter (SERT) (AID 2283375). Summed up:
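Rat forebrain membranes were incubated with test chemical for 1 hour; radioligand binding to SERT was measured by filter-based scintillation counting. Primary screen ran in duplicate at 25 uM, with actives followed up in concentration series; DMSO served as negative control.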

The target of experiment [8] is Retinoic acid receptor RXR-alpha (Homo sapiens) (UniProt P19793). Description: OT_NURR1_NURR1RXRa_0480: Odyssey Thera (OT) 8-hour HEK293T Protein Complementation Assay for Nurr1/retinoid X receptor (RXR) (AID 2283385). Summed up:
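Interaction of bait and prey reconstitutes a functional reporter, whose fluorescence was measured in HEK293T cells dosed with compound for 8 hours. Signal gain relative to DMSO defined the single endpoint.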

The nature of experiment [9]: CEETOX_H295R_11DCORT: CeeTox H295R High-throughput Steroidogenesis Assay for 11-Deoxycortisol (11DCORT) (AID 2283432; active = hit-call score of the fitted dose curve at least 0.9, where 1 is the maximum; inactive = score below 0.9). The settings on record: actives raise or lower the signal. Summed up: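 Steroidogenesis in human H295R cells: 48 h chemical exposure after forskolin priming, 11-deoxycortisol measured by LC-MS/MS.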
Experiment [10] is described as follows: CEETOX_H295R_OHPREG: CeeTox H295R High-throughput Steroidogenesis Assay for OH-Pregnenolone (OHPREG) (AID 2283434; active = hit-call score of the fitted dose curve at least 0.9, where 1 is the maximum; inactive = score below 0.9). The settings on record: actives raise or lower the signal. The essentials: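 Readout: HPLC-MS/MS of 17alpha-hydroxypregnenolone in medium after 48 h chemical exposure of H295R cells pretreated with forskolin. Values fitted bidirectionally relative to DMSO; chemicals reducing viability to 20–70% were retested after 10-fold dilution.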

Experiment [11] is described as follows: CEETOX_H295R_OHPROG: CeeTox H295R High-throughput Steroidogenesis Assay for OH-Progesterone (OHPROG) (AID 2283435; active = hit-call score of the fitted dose curve at least 0.9, where 1 is the maximum; inactive = score below 0.9;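 for AC50: human adrenal H295R cells primed 48 h with 10 µM forskolin; 17alpha-hydroxyprogesterone secreted into medium measured by HPLC-MS/MS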). The settings on record: actives raise or lower the signal. The essentials:
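Steps: seed H295R cells and adhere overnight; stimulate with 10 uM forskolin for 48 h; replace with chemical-containing medium (0.1% DMSO) for 48 h; extract medium with MTBE; quantify 17alpha-hydroxyprogesterone by reverse-phase C18 HPLC-MS/MS against a 7-point curve.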

For experiment [12], the target named is Bile acid receptor (Homo sapiens) (UniProt Q96RI1). Description: OT_FXR_FXRSRC1_0480: Odyssey Thera (OT) 8-hour HEK293T Protein-Complementation Assay for Farnesoid X receptor/SRC-1 Co-activator (AID 2283383). The essentials:
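PCA, HEK293T, 8 h compound exposure; FXR–SRC-1 binding reconstitutes split reporter; fluorescence intensity; positive-direction fit vs DMSO.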

The target is the same in experiment [13]. The experiment is described as follows: OT_FXR_FXRSRC1_1440: Odyssey Thera (OT) 24-hour HEK293T Protein-Complementation Assay for Farnesoid X receptor/SRC-1 Co-activator (AID 2283384). The essentials: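 Measures ligand-driven FXR–SRC-1 co-activator recruitment in HEK293T via fragment complementation, fluorescence intensity at 24 h. DMSO served as negative control and baseline for gain-of-signal fitting.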

Experiment [14] concerns the target Estrogen receptor (Homo sapiens) (UniProt P03372). Description: OT_ERa_GFPERaERE_0120: Odyssey Thera (OT) 2-hour HeLa Transcription Induction Assay for Estrogen Receptor (AID 2283382). Summed up:
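Cells (human cervical HeLa) receive compound, incubate 2 hours, then are imaged for fluorescent reporter induction. Images are quantified by high content analysis, and activity is fitted as gain of signal against DMSO.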

The target in experiment [15] is human Norepinephrine Transporter (NET), SLC6A2 (gene 6530) (UniProt P23975). Description: NVS_TR_hNET: NovaScreen (NVS) Transporter Assay for human Norepinephrine Transporter (NET) (AID 2283377).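 Note: cell-free membrane protein extracted from CHO cells expressing human NET; displacement of radioligand from human NET seen as loss of scintillation signal.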 The essentials: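 In this cell-free binding screen, chemicals at 25 uM (duplicate) compete with a radioligand for CHO-derived human NET over 1 hour, with filter-based radiodetection.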

Experiment [16] is described as follows: CEETOX_H295R_ANDR: CeeTox H295R High-throughput Steroidogenesis Assay for Androstenedione (ANDR) (AID 2283436; active = hit-call score of the fitted dose curve at least 0.9, where 1 is the maximum; inactive = score below 0.9;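 note: human H295R adrenal cells exposed for 48 h with androstenedione measured in medium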). The following applies: actives raise or lower the signal. Summed up:
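Steroidogenesis in H295R adrenal cells after 48 h dosing; androstenedione quantified by LC-MS/MS, with DMSO as negative control and baseline for bidirectional curve fitting.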

Results filed as inconclusive are left out. Where a structure was tested more than once in an assay, its records may differ in their call. Activity calls are given as the source filed them. Rule for the calls, unless noted: active = hit-call score of the fitted dose curve at least 0.9, where 1 is the maximum; inconclusive = response in the unintended direction; inactive = score below 0.9.

Chain of mouse Estrogen Receptor alpha (Era), Esr1 (gene 13982) (P19785 whole entry, looked up): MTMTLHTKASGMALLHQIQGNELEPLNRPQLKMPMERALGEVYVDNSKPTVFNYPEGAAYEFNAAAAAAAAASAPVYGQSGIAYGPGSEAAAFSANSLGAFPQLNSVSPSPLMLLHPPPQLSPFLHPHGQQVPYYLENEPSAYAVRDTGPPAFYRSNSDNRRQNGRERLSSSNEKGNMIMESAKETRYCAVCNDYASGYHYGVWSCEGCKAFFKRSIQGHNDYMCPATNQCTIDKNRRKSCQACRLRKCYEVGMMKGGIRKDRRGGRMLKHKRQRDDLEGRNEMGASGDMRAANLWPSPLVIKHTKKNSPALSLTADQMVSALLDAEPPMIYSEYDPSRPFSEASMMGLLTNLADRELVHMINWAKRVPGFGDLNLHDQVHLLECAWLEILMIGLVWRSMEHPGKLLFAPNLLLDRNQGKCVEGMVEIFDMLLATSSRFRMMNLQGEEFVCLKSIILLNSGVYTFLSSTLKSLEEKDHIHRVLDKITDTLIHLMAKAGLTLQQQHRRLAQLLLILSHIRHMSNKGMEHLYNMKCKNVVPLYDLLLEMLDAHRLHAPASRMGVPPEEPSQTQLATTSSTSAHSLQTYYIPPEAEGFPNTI
Chain of Bile acid receptor (Homo sapiens) (Q96RI1 whole entry, looked up): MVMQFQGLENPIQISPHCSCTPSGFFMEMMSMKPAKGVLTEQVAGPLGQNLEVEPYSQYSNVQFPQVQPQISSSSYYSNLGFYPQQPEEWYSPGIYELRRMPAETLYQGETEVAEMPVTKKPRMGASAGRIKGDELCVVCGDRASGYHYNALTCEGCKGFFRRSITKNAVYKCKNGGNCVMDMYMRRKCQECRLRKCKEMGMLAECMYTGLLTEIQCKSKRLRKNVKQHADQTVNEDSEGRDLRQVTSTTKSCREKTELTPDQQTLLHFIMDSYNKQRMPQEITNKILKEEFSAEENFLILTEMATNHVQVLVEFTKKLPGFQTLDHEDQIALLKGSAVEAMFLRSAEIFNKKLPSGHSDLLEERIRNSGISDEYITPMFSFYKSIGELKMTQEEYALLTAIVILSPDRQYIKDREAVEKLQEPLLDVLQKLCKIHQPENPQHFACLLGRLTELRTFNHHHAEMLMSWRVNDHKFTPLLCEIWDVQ
Chain of Estrogen receptor beta (Homo sapiens) (Q92731 whole entry, looked up, the tested form may be a part): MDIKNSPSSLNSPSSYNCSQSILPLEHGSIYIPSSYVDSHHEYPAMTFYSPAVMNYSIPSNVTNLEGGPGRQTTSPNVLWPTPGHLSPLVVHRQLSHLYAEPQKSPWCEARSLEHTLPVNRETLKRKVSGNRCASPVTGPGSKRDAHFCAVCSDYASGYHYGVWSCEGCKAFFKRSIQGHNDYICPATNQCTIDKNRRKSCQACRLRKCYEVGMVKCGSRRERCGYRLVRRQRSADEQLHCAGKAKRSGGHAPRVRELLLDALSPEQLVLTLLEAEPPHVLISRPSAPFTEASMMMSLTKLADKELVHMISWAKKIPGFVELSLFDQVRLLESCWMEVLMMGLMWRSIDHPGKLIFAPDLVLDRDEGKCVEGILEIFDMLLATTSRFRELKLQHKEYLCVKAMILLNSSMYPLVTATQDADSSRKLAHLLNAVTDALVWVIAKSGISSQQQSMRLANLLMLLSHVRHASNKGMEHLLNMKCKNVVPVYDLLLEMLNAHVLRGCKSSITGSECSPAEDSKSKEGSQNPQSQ
Chain of Peroxisome proliferator-activated receptor gamma (Homo sapiens) (P37231 whole entry, looked up): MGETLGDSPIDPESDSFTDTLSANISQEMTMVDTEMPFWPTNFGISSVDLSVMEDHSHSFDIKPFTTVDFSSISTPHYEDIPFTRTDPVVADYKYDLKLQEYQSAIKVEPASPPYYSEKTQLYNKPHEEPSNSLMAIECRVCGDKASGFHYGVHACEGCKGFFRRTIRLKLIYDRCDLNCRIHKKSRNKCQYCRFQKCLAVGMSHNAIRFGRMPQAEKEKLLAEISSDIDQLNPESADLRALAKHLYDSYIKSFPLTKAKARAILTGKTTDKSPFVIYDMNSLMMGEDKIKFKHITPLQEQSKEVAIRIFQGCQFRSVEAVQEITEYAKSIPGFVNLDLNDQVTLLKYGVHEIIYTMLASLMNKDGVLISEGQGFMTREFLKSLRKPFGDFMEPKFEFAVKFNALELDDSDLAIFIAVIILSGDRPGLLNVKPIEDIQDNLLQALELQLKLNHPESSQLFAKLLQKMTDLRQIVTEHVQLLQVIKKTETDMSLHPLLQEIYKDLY
Chain of Estrogen receptor (Homo sapiens) (P03372 whole entry, looked up): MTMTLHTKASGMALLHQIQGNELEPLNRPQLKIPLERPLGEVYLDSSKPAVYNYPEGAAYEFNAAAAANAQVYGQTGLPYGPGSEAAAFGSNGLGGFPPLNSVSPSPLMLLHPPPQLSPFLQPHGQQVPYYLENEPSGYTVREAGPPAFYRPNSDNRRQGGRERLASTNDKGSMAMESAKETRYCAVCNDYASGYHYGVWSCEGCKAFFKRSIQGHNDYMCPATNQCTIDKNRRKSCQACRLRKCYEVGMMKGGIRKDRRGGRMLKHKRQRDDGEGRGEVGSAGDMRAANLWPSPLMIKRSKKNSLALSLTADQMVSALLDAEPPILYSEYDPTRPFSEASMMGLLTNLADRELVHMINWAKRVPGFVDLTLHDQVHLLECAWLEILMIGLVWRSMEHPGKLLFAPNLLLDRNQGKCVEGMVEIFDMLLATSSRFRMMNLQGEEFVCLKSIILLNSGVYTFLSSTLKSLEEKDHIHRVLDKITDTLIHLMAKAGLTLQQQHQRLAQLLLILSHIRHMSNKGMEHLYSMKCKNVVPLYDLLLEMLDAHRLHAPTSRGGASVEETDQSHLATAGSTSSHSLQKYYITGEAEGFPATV
Chain of Retinoic acid receptor RXR-alpha (Homo sapiens) (P19793 whole entry, looked up, the tested form may be a part): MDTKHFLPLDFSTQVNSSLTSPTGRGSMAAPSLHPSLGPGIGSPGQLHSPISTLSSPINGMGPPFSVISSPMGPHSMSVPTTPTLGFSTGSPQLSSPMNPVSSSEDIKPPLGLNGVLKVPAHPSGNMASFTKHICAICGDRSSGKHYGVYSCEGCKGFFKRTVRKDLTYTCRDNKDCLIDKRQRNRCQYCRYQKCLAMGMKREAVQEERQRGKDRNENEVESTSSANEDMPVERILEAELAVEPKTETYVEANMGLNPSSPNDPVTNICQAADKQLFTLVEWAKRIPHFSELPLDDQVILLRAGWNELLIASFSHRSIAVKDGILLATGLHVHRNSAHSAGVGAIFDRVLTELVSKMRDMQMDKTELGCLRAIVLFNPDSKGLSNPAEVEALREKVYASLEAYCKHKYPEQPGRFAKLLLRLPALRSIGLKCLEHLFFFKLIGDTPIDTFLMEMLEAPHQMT
Chain of human Norepinephrine Transporter (NET), SLC6A2 (gene 6530) (P23975 whole entry, looked up): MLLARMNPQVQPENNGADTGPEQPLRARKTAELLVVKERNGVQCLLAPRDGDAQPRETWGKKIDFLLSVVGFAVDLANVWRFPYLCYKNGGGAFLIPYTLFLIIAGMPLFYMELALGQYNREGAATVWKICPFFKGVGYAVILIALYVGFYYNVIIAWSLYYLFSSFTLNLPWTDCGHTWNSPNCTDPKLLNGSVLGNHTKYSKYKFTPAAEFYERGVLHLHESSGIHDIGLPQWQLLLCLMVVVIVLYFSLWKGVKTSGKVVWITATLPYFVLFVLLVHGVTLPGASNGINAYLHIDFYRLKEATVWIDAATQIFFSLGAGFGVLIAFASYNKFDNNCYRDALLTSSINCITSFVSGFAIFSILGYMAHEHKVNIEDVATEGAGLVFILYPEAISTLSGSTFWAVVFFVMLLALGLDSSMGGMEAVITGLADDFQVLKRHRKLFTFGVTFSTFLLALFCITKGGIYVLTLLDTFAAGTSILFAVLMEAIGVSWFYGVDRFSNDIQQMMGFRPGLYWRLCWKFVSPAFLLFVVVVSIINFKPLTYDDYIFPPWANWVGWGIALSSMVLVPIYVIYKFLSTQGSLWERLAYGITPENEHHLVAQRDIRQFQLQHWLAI
Chain of rat Serotonin Transporter (SERT), Slc6a4 (gene 25553) (P31652 whole entry, looked up): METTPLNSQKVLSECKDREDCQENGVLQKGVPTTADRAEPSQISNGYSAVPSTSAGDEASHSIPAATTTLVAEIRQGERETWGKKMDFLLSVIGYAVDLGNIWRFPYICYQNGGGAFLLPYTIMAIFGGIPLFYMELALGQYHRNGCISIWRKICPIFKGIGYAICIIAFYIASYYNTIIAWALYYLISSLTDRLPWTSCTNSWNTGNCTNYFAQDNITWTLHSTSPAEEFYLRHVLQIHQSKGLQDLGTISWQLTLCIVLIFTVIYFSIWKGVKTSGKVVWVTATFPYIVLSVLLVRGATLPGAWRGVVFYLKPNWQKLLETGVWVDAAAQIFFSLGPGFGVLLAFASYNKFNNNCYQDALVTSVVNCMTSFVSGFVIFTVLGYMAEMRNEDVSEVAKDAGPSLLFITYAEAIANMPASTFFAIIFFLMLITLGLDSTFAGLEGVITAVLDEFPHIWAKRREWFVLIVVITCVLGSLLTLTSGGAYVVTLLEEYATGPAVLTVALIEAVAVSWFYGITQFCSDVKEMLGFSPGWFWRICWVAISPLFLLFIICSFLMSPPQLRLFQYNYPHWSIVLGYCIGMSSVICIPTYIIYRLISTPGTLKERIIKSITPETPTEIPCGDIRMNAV

On to `NC(=O)N1c2ccccc2C=Cc2ccccc21`, for which the compound was called inactive in [1], in [2], in experiment [3], in experiment [4], in experiment [5] and in experiment [6].
On to `CCCCCCCCN(C)C`, for which the AC50 in experiment [7] is 12.5 µM (active). For the same compound, the outcome in experiment [3], in experiment [8], in [4], in experiment [5], in experiment [9] and in experiment [10] was inactive. The outcome in experiment [11] was inactive.
In the case of `Cc1cccc(O)c1C`, the call in [1], in experiment [2], in [3], in experiment [12], in experiment [13] and in experiment [5] was inactive. Besides, the result in experiment [6] was inactive.
As for `Nc1ccn([C@@H]2O[C@H](CO)[C@@H](O)[C@@H]2O)c(=O)n1`, the compound was classed as inactive in experiment [1], in experiment [3], in experiment [12], in experiment [13], in [8] and in experiment [4]. In addition, the compound was classed as inactive in experiment [5], in experiment [9], in experiment [10] and in experiment [11]. In addition, the AC50 in experiment [14] was 62.2 µM (active).
For `c1ccc2cc3ccccc3cc2c1`, the AC50 in [15] is 6.95 µM (active); in experiment [4] it was 72.7 µM (active). For the same compound, the compound was classed as inactive in experiment [2], in experiment [3], in [12], in [13], in [8] and in experiment [5].
As for `O=C(O)c1ccc2c(c1)nc(C(=O)NC1CCN(C3CC3)CC1)n2Cc1cc(-c2ccc(Cl)s2)on1`, the compound was called inactive in [2], in [3], in experiment [12], in experiment [13], in [8] and in [4]. For the same compound, the compound was called inactive in experiment [5].
In the case of `COCc1nnc(-c2ccc[n+]([O-])c2)n1-c1c(Cl)c(Cl)cc2[nH]c(=O)c(=O)[nH]c12`, the call in [2], in experiment [3], in experiment [14], in experiment [12], in experiment [8] and in experiment [4] was inactive. In [5], the result was inactive.
Turning to `C=CN1CCCC1=O`, the compound was classed as inactive in experiment [3], in [14], in experiment [8], in experiment [4] and in experiment [5].
As for `Cn1c(=O)c2[nH]cnc2n(C)c1=O`, the call in experiment [12], in experiment [13], in experiment [8], in [4] and in [5] was inactive.
In the case of `OCc1c[nH]c2ccccc12`, the compound was called inactive in experiment [10] and in experiment [16]. In experiment [11], the AC50 was 15.8 µM (active).
Consider `Cc1ncc([C@@H](CCCCCCc2ccc3c(n2)NCCC3)CC(=O)O)cn1`, for which the result in [2], in experiment [3], in [14], in [13], in experiment [8] and in experiment [4] was inactive. For the same compound, the result in experiment [5], in experiment [6] and in experiment [10] was inactive. For the same compound, in experiment [5], the AC50 was 12.4 µM (active).
On to `O=S1(=O)CCCO1`, for which, in experiment [2], the AC50 is 17.5 µM (active). Also, the outcome in [3], in experiment [8], in experiment [4], in [5] and in [6] was inactive.
For the compound `CCCCCCCC/C=C\CCCCCCCC(=O)OC[C@@H](O)[C@H]1OC[C@H](O)[C@H]1O`, the outcome in experiment [2], in experiment [3], in [8], in [4] and in [5] was inactive.
On to `OC(Cn1cncn1)(Cn1cncn1)c1ccc(F)cc1F`, for which the compound was classed as inactive in [2], in experiment [3], in experiment [8], in [4] and in experiment [5].
Turning to `CC1(C)C(=O)N(Cl)C(=O)N1Cl`, the outcome in experiment [3], in experiment [14], in [8], in experiment [4], in [5] and in experiment [6] was inactive.
Regarding `CCCCCCCCCCCCCCO`, the outcome in [2], in [3], in experiment [14], in experiment [8], in experiment [4] and in experiment [5] was inactive. The outcome in experiment [6], in experiment [10] and in experiment [11] was inactive. Besides, the AC50 in experiment [4] was 74.3 µM (active).
`OCC(CO)(CO)CO`: the outcome in [2], in experiment [3], in [4] and in experiment [5] was inactive.
Turning to `O=C(O)[C@H](O)[C@@H](O)C(=O)O`, the compound was classed as inactive in experiment [2], in experiment [3], in experiment [12], in [13], in experiment [8] and in experiment [4]. In addition, the compound was classed as inactive in experiment [5] and in [6].
For `CCCCCCCC1CCC(=O)O1` (configuration not stated), the outcome in [2], in experiment [3], in [8], in [5], in [6] and in [10] was inactive. In experiment [11], the result was inactive.
On to `C[C@@H](Oc1ccc(CNC(=O)c2cccnc2Oc2ccc3c(c2)OCO3)c(F)c1)C(=O)O`, for which the result in experiment [2], in [3], in experiment [12], in experiment [8], in experiment [4] and in experiment [5] was inactive. The call in [9], in [10] and in [11] was inactive.

As usually defined, the AC50 is the midpoint of the concentration-response curve, whichever way the signal moves.
